Source: PubChem BioAssay (EPA / NIEHS)
Records with an inconclusive call do not appear. Active and inactive are the calls of the source. Rule for the calls: active = hit-call score of the fitted dose curve at least 0.9, where 1 is the maximum; inactive = score below 0.9.

The molecules below were run on Cytochrome P450 2C9 (Homo sapiens) (UniProt P11712) (assay: CLD_CYP2C9_48hr: CellzDirect (CLD) Gene Expression Assay for xenobiotic metabolism (CYP2C9) at 48 hours (AID 2283701)).
Protocol: CLD_48hr is a cell-based, multiplexed-readout assay that uses hepatocyte, a human liver primary cell, with measurements taken at 48 hours after chemical dosing in a 96-well plate.CLD_CYP2C9_48hr is one of 16 assay component(s) measured or calculated from the CLD_48hr assay. It is designed to make measurements of mRNA induction, a form of inducible reporter, as detected with chemiluminescence signals by Quantitative Nuclease Protection Assay (qNPA) technology.Data from the assay component CLD_CYP2C9_48hr was analyzed at the endpoint, CLD_CYP2C9_48hr, in the positive analysis fitting direction relative to DMSO as the negative control and baseline of activity. Using a type of inducible reporter, gain-of-signal activity can be used to understand changes in the reporter gene as they relate to the gene CYP2C9. Furthermore, this assay endpoint can be referred to as a primary readout. To generalize the intended target to other relatable targets, this assay endpoint is annotated to the cyp intended target family, where subfamily is xenobiotic metabolism.
Human hepatocyte cultures were treated daily for two consecutive days with fresh dosing solutions containing appropriate concentrations of the 320 ToxCast chemicals (chemical identities were blinded to CellzDirect and other ToxCast collaborators), vehicle control (0.2% DMSO), and positive control inducers as summarized in Table 1. Due to the large number of treatment groups and chemicals examined, the ToxCast chemicals were divided into two groups (spanning two independent cultures of hepatocytes from separate donor preparations (Hu778: ToxCast plates 1 and 2; Hu776: ToxCast plates 3 and 4). Each preparation of human hepatocyte cultures was treated with respective vehicle control, medium only control, set of six positive controls/reference chemicals for the five hepatic receptor pathways, and a subset of eight of the ToxCast chemicals (indoxacarb, pyrithiobac-sodium, norflurazon, cyhalofop-butyl, methomyl, thiram, acetochlor, and propiconazole). These replicate data, coupled with internal replicates designed within the blinded ToxCast chemical library, provided additional data to evaluate interindividual differences between hepatocyte preparations and their potential impact on chemical profiles.Cell morphology and integrity were evaluated using phase-contrast microscopy as an indicator of hepatocyte cell health (Tyson & Green, 1987). Cultures for each treatment group (i.e., media, vehicle [0.2% DMSO], positive control inducers [multiple concentrations], and the ToxCast chemicals [multiple concentrations]) were observed and cell morphology was assessed relative to vehicle control cultures at each harvest time point (0, 6, 24, or 48 h). […] Images were evaluated at the conclusion of the study to assess changes in cell integrity and account for the effects of chemical exposure on uncharacteristic changes in concentration-dependent gene expression profiles. The results from these determinations of apparent cytotoxicity were annotated (yes/no) alongside the corresponding qNPA data for reference.At the conclusion of each treatment period, hepatocyte cultures (96-well) were washed with 1 volume of HBSS, lysed by addition of 25 ul ArrayPlate lysis buffer (HTG, Tucson, AZ), and 70 ul/well of Denaturation Oil, denatured by incubation at 95C for 10 min, and frozen at approximately -70C until analysis by nuclease protection assay (qNPA) (Roberts et al., 2007). For qNPA analysis, cell lysates were thawed at 50C for approximately 30 min, qNPA probes were added, and samples were incubated at 95C for 10 min to begin the detection process by denaturing the target RNA, dissociating the duplexes and secondary structure hybridization. At the conclusion of the hybridization period, S1 nuclease reagent was added to each sample to digest all nonprotected nucleotides at 50C for 60-90 min. […]

SMILES | outcome
COC(=O)c1c(Cl)nn(C)c1S(=O)(=O)NC(=O)Nc1nc(OC)cc(OC)n1 | inactive
CCCN(CCC)c1c([N+](=O)[O-])cc(C(F)(F)F)c(N)c1[N+](=O)[O-] | inactive
COC(=O)c1cccc(C)c1S(=O)(=O)NC(=O)Nc1nc(OCC(F)(F)F)nc(N(C)C)n1 | inactive
c1ccc(Nc2ccccc2)cc1 | inactive
CC(C)(c1ccc(O)cc1)c1ccc(O)cc1 | inactive
CCOC(=O)[C@H](C)Oc1ccc(Oc2nc3ccc(Cl)cc3o2)cc1 | inactive
CCCCC(CC)CN1C(=O)C2C3C=CC(C3)C2C1=O (stereo not drawn) | inactive
CCCCC(CC)COC(=O)c1ccccc1C(=O)O (stereo not drawn) | inactive
CCCN(CCC)C(=O)SCC | inactive
CC1(C)C(C=C(Cl)Cl)C1C(=O)OCc1cccc(Oc2ccccc2)c1 (stereo not drawn) | inactive
C#CCOC(=O)[C@@H](C)Oc1ccc(Oc2ncc(Cl)cc2F)cc1 | inactive
CCCCCCC(C)OC(=O)COc1nc(F)c(Cl)c(N)c1Cl (stereo not drawn) | inactive
COC(=O)c1ccc(I)cc1S(=O)(=O)NC(=O)Nc1nc(C)nc(OC)n1 | inactive
OB(O)O | inactive
COCCO | inactive
CCOC(=O)COc1cc(-n2ncc(C(F)(F)F)c(C)c2=O)c(F)cc1Cl | inactive
CCOC(=O)NCCOc1ccc(Oc2ccccc2)cc1 | inactive
CCCCCOC(=O)COc1cc(N2C(=O)C3=C(CCCC3)C2=O)c(F)cc1Cl | inactive
